Measured values taken from PubChem BioAssay (EPA / NIEHS).
The source made the active and inactive calls. How the source made its calls: active means hit-call score of the fitted dose curve at least 0.9, where 1 is the maximum; inactive means score below 0.9.

These molecules were tested on Vascular endothelial growth factor receptor 2 (Homo sapiens) (UniProt P35968) (assay: BSK_4H_VEGFRII: BioMAP Diversity Plus: 4H Assay for Vascular endothelial growth factor receptor 2 (VEGFR2) Biomarker Activity (AID 2283031;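 on AC50: cell-surface VEGFR2 protein level quantified by ELISA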)). Settings: primary human endothelial cells (HUVEC); actives raise or lower the signal.
Outline: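 Primary human umbilical vein endothelial cells (4H system), 24 h exposure; cell-surface VEGFR2 measured by ELISA. Bidirectional fitting versus DMSO; cytotoxicity checked in parallel by SRB total-protein staining.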

| Compound | outcome | AC50 |
| --- | --- | --- |
| CC(C)(C)OOC(C)(C)CCC(C)(C)OOC(C)(C)C | inactive |  |
| c1ccc2c(c1)oc1ccccc12 | inactive |  |
| Nc1ccc([N+](=O)[O-])cc1 | inactive |  |
| Nc1ccc(Oc2ccc(N)cc2)cc1 | inactive |  |
| COC(=O)c1ccccc1N | inactive |  |
| O=C(O)C1C2CCC(O2)C1C(=O)O (stereo unspecified) | inactive |  |
| O=P(OCCCl)(OCCCl)OCCCl | inactive |  |
| CC(C)(OOC(C)(C)c1ccccc1)c1ccccc1 |  | 37.3 µM (active) |
| CC(C)N(Cc1ccccc1)C(=O)C(C)(C)C | inactive |  |
| CS(=O)(=O)NC(=O)c1cc(Oc2ccc(C(F)(F)F)cc2Cl)ccc1[N+](=O)[O-] | inactive |  |
| CCN(CC)CCO | inactive |  |
| O=C(Oc1ccc(Br)cc1)N1CCN2CCC1CC2 | inactive |  |
| O=[N+]([O-])C(Br)(CO)CO | inactive |  |
| c1ccc(C2CO2)cc1 (stereo unspecified) | inactive |  |
| c1ccc(N=Nc2ccccc2)cc1 | inactive |  |
| Oc1ccc2ccc3cccc4ccc1c2c34 | inactive |  |
| COP(=S)(OC)SCN1C(=O)c2ccccc2C1=O | inactive |  |
| [Cl-].[Cl-].[Hg+2] | inactive |  |
| CCN(CC)N=O | inactive |  |
| Nc1ccc(N=Nc2ccccc2)cc1 | inactive |  |
| CCOC(=O)[C@]1(c2ccccc2)Oc2ccccc2[C@@H]1N | inactive |  |
| c1ccc(NNc2ccccc2)cc1 | inactive |  |
| CCCCCOC(=O)c1ccccc1C(=O)OCCCCC | inactive |  |
| CCCCCCCCOC(=O)c1ccc(C(=O)OCCCCCCCC)c(C(=O)OCCCCCCCC)c1 | inactive |  |
| O=[N+]([O-])c1ccc(Oc2ccc(Cl)cc2Cl)cc1 | inactive |  |

What follows are molecules tested on Human Leukocyte Antigen - DR isotype (HLADR), HLA-DRA (gene 3122) (assay: BSK_BE3C_HLADR: BioMAP Diversity Plus: BE3C Assay for Human Leukocyte Antigen - DR isotype (HLADR) Biomarker Activity (AID 2283032)). Settings: primary human bronchial epithelial cells; actives raise or lower the signal.
Outline: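 Chemicals are dosed onto BE3C bronchial epithelial cultures of human origin and left 24 h. HLA-DR is then measured by ELISA, and the endpoint is fitted in both directions using DMSO as the activity baseline.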

| Compound | outcome | AC50 |
| --- | --- | --- |
| CC(C)(C)OOC(C)(C)CCC(C)(C)OOC(C)(C)C | inactive |  |
| c1ccc2c(c1)oc1ccccc12 | inactive |  |
| Nc1ccc([N+](=O)[O-])cc1 | inactive |  |
| Nc1ccc(Oc2ccc(N)cc2)cc1 | inactive |  |
| COC(=O)c1ccccc1N | inactive |  |
| c1ccc2c(c1)-c1cccc3cccc-2c13 | inactive |  |
| O=C(O)C1C2CCC(O2)C1C(=O)O (stereo unspecified) | inactive |  |
| O=P(OCCCl)(OCCCl)OCCCl | inactive |  |
| CC(C)(OOC(C)(C)c1ccccc1)c1ccccc1 |  | 27.7 µM (active) |
| CC(C)N(Cc1ccccc1)C(=O)C(C)(C)C | inactive |  |
| CS(=O)(=O)NC(=O)c1cc(Oc2ccc(C(F)(F)F)cc2Cl)ccc1[N+](=O)[O-] | inactive |  |
| [O-][Cl+]O | inactive |  |
| CCN(CC)CCO | inactive |  |
| O=C(Oc1ccc(Br)cc1)N1CCN2CCC1CC2 | inactive |  |
| O=[N+]([O-])C(Br)(CO)CO | inactive |  |
| c1ccc(C2CO2)cc1 (stereo unspecified) | inactive |  |
| c1ccc(N=Nc2ccccc2)cc1 | inactive |  |
| Oc1ccc2ccc3cccc4ccc1c2c34 |  | 34.6 µM (active) |
| CCC[CH2][Sn]([Cl])([CH2]CCC)[CH2]CCC |  | 0.215 µM (active) |
| COP(=S)(OC)SCN1C(=O)c2ccccc2C1=O | inactive |  |
| [Cl-].[Cl-].[Hg+2] |  | 30.2 µM (active) |
| CCN(CC)N=O | inactive |  |
| Nc1ccc(N=Nc2ccccc2)cc1 | inactive |  |
| CCOC(=O)[C@]1(c2ccccc2)Oc2ccccc2[C@@H]1N |  | 20 µM (active) |
| c1ccc(NNc2ccccc2)cc1 | inactive |  |
| CCCCCOC(=O)c1ccccc1C(=O)OCCCCC | inactive |  |
| CCCCCCCCOC(=O)c1ccc(C(=O)OCCCCCCCC)c(C(=O)OCCCCCCCC)c1 | inactive |  |
| O=[N+]([O-])c1ccc(Oc2ccc(Cl)cc2Cl)cc1 |  | 20 µM (active) |

These molecules were tested on Vascular cell adhesion molecule 1 (VCAM1), VCAM1 (gene 7412) (assay: BSK_4H_VCAM1: BioMAP Diversity Plus: 4H Assay for Vascular cell adhesion molecule 1 (VCAM1) Biomarker Activity (AID 2283033;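 on outcome: cell-surface VCAM-1 protein measured by ELISA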)). Settings: primary human endothelial cells (HUVEC); actives raise or lower the signal.
Outline: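 Chemicals are added to primary human umbilical vein endothelial cells. After 24 h, VCAM-1 levels are measured by ELISA. Values come from bidirectional fitting referenced to DMSO.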

| Compound | outcome | AC50 |
| --- | --- | --- |
| CC(C)(C)OOC(C)(C)CCC(C)(C)OOC(C)(C)C | inactive |  |
| c1ccc2c(c1)oc1ccccc12 | inactive |  |
| Nc1ccc([N+](=O)[O-])cc1 | inactive |  |
| Nc1ccc(Oc2ccc(N)cc2)cc1 | inactive |  |
| COC(=O)c1ccccc1N | inactive |  |
| c1ccc2c(c1)-c1cccc3cccc-2c13 | inactive |  |
| O=C(O)C1C2CCC(O2)C1C(=O)O (stereo unspecified) |  | 12.1 µM (active) |
| O=P(OCCCl)(OCCCl)OCCCl | inactive |  |
| CC(C)(OOC(C)(C)c1ccccc1)c1ccccc1 |  | 26.4 µM (active) |
| CC(C)N(Cc1ccccc1)C(=O)C(C)(C)C | inactive |  |
| CS(=O)(=O)NC(=O)c1cc(Oc2ccc(C(F)(F)F)cc2Cl)ccc1[N+](=O)[O-] | inactive |  |
| [O-][Cl+]O | inactive |  |
| CCN(CC)CCO | inactive |  |
| O=C(Oc1ccc(Br)cc1)N1CCN2CCC1CC2 | inactive |  |
| O=[N+]([O-])C(Br)(CO)CO |  | 27.1 µM (active) |
| c1ccc(C2CO2)cc1 (stereo unspecified) | inactive |  |
| c1ccc(N=Nc2ccccc2)cc1 | inactive |  |
| Oc1ccc2ccc3cccc4ccc1c2c34 |  | 34 µM (active) |
| CCC[CH2][Sn]([Cl])([CH2]CCC)[CH2]CCC |  | 0.148 µM (active) |
| COP(=S)(OC)SCN1C(=O)c2ccccc2C1=O | inactive |  |
| [Cl-].[Cl-].[Hg+2] |  | 29.7 µM (active) |
| CCN(CC)N=O | inactive |  |
| Nc1ccc(N=Nc2ccccc2)cc1 | inactive |  |
| CCOC(=O)[C@]1(c2ccccc2)Oc2ccccc2[C@@H]1N |  | 7.44 µM (active) |
| c1ccc(NNc2ccccc2)cc1 | inactive |  |
| CCCCCOC(=O)c1ccccc1C(=O)OCCCCC |  | 18.5 µM (active) |
| CCCCCCCCOC(=O)c1ccc(C(=O)OCCCCCCCC)c(C(=O)OCCCCCCCC)c1 | inactive |  |
| O=[N+]([O-])c1ccc(Oc2ccc(Cl)cc2Cl)cc1 | inactive |  |
